The whole screen tested about 96,000 compounds, of which about 19,000 (20%) were called active. Only a sample is shown. A number with no mark means an inactive call.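 Rule for the calls: active = blocking of liver enzyme CYP2C9 beyond about 50% at 5 µM (limit read from the data); inactive = the rest.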

For this experiment, the target named is Cytochrome P450 2C9 (Homo sapiens) (UniProt P11712). The experiment is described as follows: blockers of cytochrome P450 2C9 activity – biochemical, luminescence, ADME assay, primary screen (AID 777). The conditions noted are these: CYP2C9 Supersomes, luciferin-H conversion, at 5 µM, active compounds read high.
Cytochrome P450 2C9 (Homo sapiens), sequence (P11712 whole entry, looked up): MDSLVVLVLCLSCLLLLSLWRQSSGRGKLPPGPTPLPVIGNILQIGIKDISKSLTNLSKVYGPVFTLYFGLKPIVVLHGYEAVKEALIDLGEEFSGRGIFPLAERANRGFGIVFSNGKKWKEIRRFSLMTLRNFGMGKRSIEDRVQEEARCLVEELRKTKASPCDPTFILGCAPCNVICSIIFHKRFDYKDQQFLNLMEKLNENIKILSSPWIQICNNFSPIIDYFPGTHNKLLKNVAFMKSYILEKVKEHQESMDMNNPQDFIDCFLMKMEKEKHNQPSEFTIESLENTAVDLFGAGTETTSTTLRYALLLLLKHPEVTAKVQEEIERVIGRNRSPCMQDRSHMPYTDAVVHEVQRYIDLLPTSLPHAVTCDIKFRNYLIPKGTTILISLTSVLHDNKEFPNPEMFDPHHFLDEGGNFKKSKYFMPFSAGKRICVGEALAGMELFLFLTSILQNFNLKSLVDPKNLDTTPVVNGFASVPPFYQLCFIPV
Turning to `CCC(=O)NC(Nc1nc2ccc(C)cc2s1)(C(=O)OC)C(F)(F)F` (centres undefined), the inhibition is 97% (active).
As to `O=C(CC1OC(=O)c2ccccc21)NC1CCCCC1` (centres undefined), the inhibition was -99.1%.
In the case of `O=C1CC(c2cccc(F)c2)C2=C(CCCC2=O)N1` (centres undefined) it was 12.1%.
In the case of `COC(=O)c1ccc(NCC(=O)c2ccccc2)cc1` it was 48.7%.
Under `CC(=O)Nc1ccc(S(=O)(=O)N2CCSCC2)cc1` stands 14%; under `COC(=O)Cn1nc(-c2ccccc2)c2cc(Cl)ccc21`, 25.2%.
For `CCCC1NC(=O)NC(C)=C1C(=O)OCC` (centres undefined), the inhibition is 39.8%.
Under `N#CCSc1nc2ccccc2c(=O)n1-c1ccccc1` stands 30.4%.
Under `FC(F)(F)c1nnc2ccc(N3CCN(c4ccccc4)CC3)nn12` stands 27.4%.
In the case of `N#CC1=C(N)N(c2ccc(F)cc2)C(=O)C1` it was -13.8%; in that of `C=C(C)Cn1c(N2CCN(CC)CC2)nc2c1c(=O)[nH]c(=O)n2C`, -14.5%.
For the molecule `CCc1nc(C)cn1S(=O)(=O)c1cc(OC)c(C)cc1C`, the inhibition was 7.6%.
In the case of `O=C(NCCc1ccccc1)c1ccc(OCCOc2ccccc2)cc1` it was -10.5%; in that of `Cc1nc2cc(-c3ccc(F)cc3)nn2c(N2CCOCC2)c1C`, 8.9%.
In the case of `COc1ccc(S(=O)(=O)Nc2ccc3oc(C)c(C(C)=O)c3c2)cc1` it was 67.2% (active); in that of `CCCNC(=O)C1CC(=O)N(c2ccc(OCC(=O)Nc3cccc(C)c3C)cc2)C1` (centres undefined), 22.1%; in that of `Cc1cc(N)n2nc(-c3ccc(C(C)(C)C)cc3)cc2n1`, 38.3%.
Turning to `C=CCn1c(SCc2nnc(-c3ccccc3)o2)nnc1C(O)c1ccccc1` (centres undefined), the inhibition is 59% (active).
In the case of `O=C(C1CCN(S(=O)(=O)c2cnc[nH]2)CC1)N1CCN(Cc2ccc3c(c2)OCO3)CC1` it was 9.3%; in that of `CSc1nnc2c(n1)OC(c1cn(C)c3ccccc13)N(C(C)=O)c1ccccc1-2` (centres undefined), 1.6%.
Under `O=c1nc2s/c(=C\c3ccco3)c(=O)n2nc1Cc1ccccc1` stands -5.6%.
Take `CCCCOc1ccc(C(=O)NCc2ccncc2)cc1`: the inhibition was 58.4% (active).
Under `Fc1ccc(CSc2nnc(-c3cc4c(s3)-c3ccccc3CC4)o2)cc1` stands 52.4% (active); under `O=C(Nc1cccc(-c2nnc(-c3ccccc3)o2)c1)C1CCCO1` (centres undefined), 27.5%.
Under `O=C(NCCCCc1ccccc1)C1CC(c2ccc([N+](=O)[O-])cc2)=NO1` (centres undefined) stands 14.2%.
Under `C=CCSc1nc(Cc2ccc(Cl)cc2)nc2ccccc12` stands 2.7%.
For `O=C(Nc1cc(C(F)(F)F)ccc1Cl)c1cc2nc3c(c(C(F)(F)F)n2n1)CCCC3`, the inhibition is -42.8%.
Regarding `COc1ccccc1N(C(=O)Cn1nnc2ccccc21)C(C(=O)NCc1ccco1)c1ccc(C)o1` (centres undefined), the inhibition was 70.3% (active).
Regarding `O=C(Nc1ccc(Cl)cc1)OCc1cc(-c2ccccc2)on1`, the inhibition is 64.4% (active).
Under `CC(C)c1ccc(Nc2ncccc2C#N)cc1` stands 3.6%.
In the case of `CN(CC#CCC(c1ccccc1)c1ccccc1)C(C)(C)C` it was 25.6%; in that of `c1ccc(CSc2nnc(-c3ccco3)n2Cc2ccccc2)cc1`, 31.7%.
In the case of `Cc1ccc(-n2nc3cc(Cl)c(NC(=O)c4ccco4)cc3n2)cc1` it was 15.7%.
For `O=C(CCN1C(=O)COc2ccccc21)NCCCN1CCN(c2ccc(F)cc2)CC1`, the inhibition was 3.9%.
As for `C=CCNc1nnc(C)c2ccccc12`, the inhibition is -15.2%.
Under `CNC(=O)NCCN1CCCC1=O` stands 35.9%.
In the case of `CC(=O)N1CCCc2cc(S(=O)(=O)CCC(=O)N3CCN(c4ccccc4)CC3)ccc21` it was -45.2%; in that of `CC1=C(C(=O)Nc2ccccc2)C(c2cccs2)C(C#N)=C(SCC#N)N1` (centres undefined), 87.5% (active).
Consider `C=CCn1c2ccccc2c2nnc(SC(CC)C(=O)Nc3nc(C)c(C(=O)OCC)s3)nc21` (centres undefined), for which the inhibition is 75% (active).
For the molecule `COc1ccc2c(c1OC)C(=O)N(c1ncn[nH]1)C2`, the inhibition was -23.9%.
In the case of `CCCOn1c(-n2nc(C)cc2C)nc2ccccc2c1=O` it was 11.3%.
Under `COc1cccc(N=c2oc3c(C)ncc(CO)c3cc2C(N)=O)c1` stands 11.4%.
With `CCCOc1ccccc1-c1nc(SCCC(=O)O)n[nH]1`, the inhibition is -1.3%.
`CO/N=C/c1ccc(N2CCN(C(=O)c3cccc(Cl)c3)CC2)c([N+](=O)[O-])c1`: the inhibition was 14.4%.
In the case of `O=C(Nc1ccc(Cl)cc1)c1cc2nc(C3CC3)cc(C(F)(F)F)n2n1` it was -1.8%; in that of `O=C(CN1C(=O)c2ccccc2S1(=O)=O)N1CCc2ccccc21`, -5.2%.
Under `C=CCN(C(=O)Cn1ncc2c1-c1cc(C)ccc1OC2)c1ccccc1` stands 38.4%; under `CC(N=Cc1nc(-c2ccccc2)oc1O)c1ccccc1` (centres undefined), 66.7% (active).
In the case of `Cc1ccc(S(=O)(=O)N(C)CC(=O)NC2CCCC2)cc1` it was -30.3%.
As for `COc1ccc(-c2nn3c(-c4ccccc4)nnc3s2)cc1OC`, the inhibition was 6.9%.
Under `NC(=O)Cn1c(=O)oc2ccccc21` stands -13.8%; under `CC(=O)NC1(c2cccc(F)c2)CCN(CC(=O)NC(C)C)CC1`, 4.1%.
In the case of `CCOC(=O)c1cc(-c2ccc(Cl)s2)nc2c1c(C)nn2C` it was 32.3%; in that of `N#CC1=C(N)C(C#N)(C#N)[C@H](c2ccsc2)[C@H]2COCC=C12`, 61.4% (active); in that of `Cc1cc(C)c(C#N)c(SCc2ccc3c(c2)OCO3)n1`, 90.5% (active).
In the case of `CCn1c(COc2ccc(OC)cc2)nnc1SCC(=O)Nc1cc(OC)ccc1OC` it was 53.8% (active); in that of `Cc1cc(C)c2c(c1)cc(C)c1nnc(SCC(=O)Nc3cc(C)on3)n12`, 10.5%.
Turning to `O=C(Nc1ccccc1N1CCCCC1)c1ccc2nccnc2c1`, the inhibition was 28.1%.
As to `Cc1nnc(N(Cc2ccco2)C(=O)c2ccno2)s1`, the inhibition was 11.2%.
In the case of `Cn1c(NC(=O)c2ccco2)c(-c2ccccc2Cl)c(=O)c2ccccc21` it was -3.7%; in that of `COc1ccc(-c2c3c(=O)n(C)c(=O)n(C)c3cn2-c2cccc(OC)c2)cc1`, 4.2%.
Under `Cc1ccc(NC(=O)CN2CCC3(O)CCCCC3C2c2ccc3c(c2)OCO3)c(C)c1` (centres undefined) stands 90.4% (active).
Under `CCOc1c(Cl)cc(/C=N/O)cc1OC` stands -30%; under `CC(=O)Oc1ccc(C(C)=O)c2c1OCCO2`, -9.3%.

The term inhibition denotes the change of the read-out against control, counted positive when it falls.

Source of the values: PubChem BioAssay AID777 (Sanford-Burnham Center for Chemical Genomics, 2007).
